Literature values, collected in PubChem BioAssay AID977611.
Out of some 3,900 compounds screened, about 3,900 (100%) were called active. Cut-off not given; nearly all actives show Kd up to about 4200 µM. The set was probably picked from earlier hits. This is one part of the list. Numbered stars: 1 amine (or outer) side, 2 acyl side, 3 side chain; on linkers, the order of the positions; unused ones are H or OH. Square brackets hold non-standard residues; d marks the D form. Peptide text beside a SMILES is read from it. X2 = C[C@@H](O)C(C)(C)n1cc([C@@H](O)[C@H](N[*:1])C(=O)[*:2])c2ccccc21; Ala(3R-Me,3-isobutenyl) = CC(C)=C[C@@H](C)[C@H](N)C(=O)O; NMeLeu(5-OH,4R) = CN[C@@H](C[C@@H](C)CO)C(=O)O; Phe(βR-OMe) = CO[C@H](c1ccccc1)[C@H](N)C(=O)O; NMeL = CN[C@@H](CC(C)C)C(=O)O

Experiment: PubChem AID 977611
Settings: PDB protein-ligand complexes, literature Kd

Compound: O=C1N[C@@H](c2ccc(O)cc2)c2c(-c3ccccc3)n[nH]c21
- Kd (protein: Capsid protein p24, PDB entry 4u0f): 1.2 µM (active)

Compound: CC(C)C[C@H](NC(=O)[C@H](CO)NC(=O)[C@H](CC(=O)O)NC(=O)[C@H](CC(C)C)NC(=O)[C@H](CC(C)C)NC(=O)[C@H](CC(=O)O)NC(=O)[C@H](CC(=O)O)NC(=O)[C@@H](NC(=O)[C@H](CCC(N)=O)NC(=O)[C@H](CC(=O)O)NC(=O)[C@H](CCC(N)=O)NC(=O)[C@H](CO)NC(=O)[C@H](C)NC(=O)[C@@H](NC(=O)[C@@H](NC(=O)CNC(=O)[C@H](C)N)C(C)C)C(C)C)C(C)C)C(=O)NCC(=O)N[C@@H](Cc1ccccc1)C(=O)O
- Kd (protein: Chemotaxis protein cheY, PDB entry 2pl9): 67.4 µM (active)

Compound: CC(C)C[C@H](NC(=O)CNC(=O)[C@@H](N)CCC(N)=O)C(=O)N[C@@H](CC(C)C)C(=O)N[C@@H](CC(=O)O)C(=O)N[C@@H](C)C(=O)N[C@@H](CC(C)C)C(=O)N[C@@H](CC(=O)O)C(=O)N[C@@H](CC(C)C)C(=O)N[C@@H](C)C(=O)N[C@@H](CO)C(=O)O
- Kd (protein: 14-3-3 protein zeta/delta, PDB entry 4n7g): 2.2 µM (active)

Compound: O=C(O)Cc1ccc(N2C(=O)C(O)=C(C(=O)c3ccc(Cl)s3)[C@@H]2c2cc(Br)cs2)cc1
- Kd (protein: Polymerase cofactor Ebola virus VP35, PDB entry 4ibf): 36.8 µM (active)

Compound: Cc1cc(C)c([C@H]2C(C(=O)c3cccs3)=C(O)C(=O)N2c2ccc(CC(=O)O)cc2)cc1C
- Kd (protein: Polymerase cofactor Ebola virus VP35, PDB entry 4ibb): 271 µM (active)

Compound: CN[C@@H](C)Cc1ccccc1
- Kd (protein: Anti-METH scFv, PDB entry 4gqp): 0.00025 µM (active)

Compound: CO[C@H](c1ccccc1)[C@@H]1NC(=O)[C@H](C)NC(=O)[C@H](C[C@@H](C)CO)N(C)C(=O)[C@H]([C@H](O)c2cn(C(C)(C)[C@@H](C)O)c3ccccc23)NC(=O)[C@H]([C@H](C)C=C(C)C)NC(=O)[C@H](CC(C)C)N(C)C(=O)[C@H](C(C)C)NC1=O (cyclo(A[Phe(βR-OMe)]V[NMeL][Ala(3R-Me,3-isobutenyl)][X2][NMeLeu(5-OH,4R)]))
- Kd (protein: Probable ATP-dependent Clp protease ATP-binding subunit(F2Y mutant), PDB entry 3wdd): 0.78 µM (active)
- Kd (protein: Probable ATP-dependent Clp protease ATP-binding subunit, PDB entry 3wdc): 0.012 µM (active)
- Kd (protein: Probable ATP-dependent Clp protease ATP-binding subunit, PDB entry 3wde): 0.124 µM (active)

Compound: CNC(=O)Nc1cc(Br)cc(NC(=O)NS(=O)(=O)c2cc(C)c(CCOC)s2)n1
- Kd (protein: Fructose-1,6-bisphosphatase 1, PDB entry 4mjo): 0.6 µM (active)

Compound: CNC(=O)C[C@H](C)O[P+](O)(O)OC
- Kd (protein: Lysozyme C, PDB entry 4tun): 3.87 µM (active)

Compound: CC(=O)N[C@H]1[C@H]([C@H](O)[C@H](O)CO)O[C@@H](C(=O)O)C[C@@H]1O
- Kd (protein: hemagglutinin with F95Y mutation of influenza virus B/Lee/40(F95Y mutant), PDB entry 4nrk): 0.024 µM (active)
- Kd (protein: hemagglutinin with F95Y mutation of influenza virus B/Lee/40, PDB entry 4nrl): 0.0024 µM (active)

Compound: CC(=O)N[C@H]1[C@H]([C@H](O)[C@H](O)CO)O[C@@](OC[C@H]2O[C@@H](O)[C@H](O)[C@@H](O)[C@H]2O)(C(=O)O)C[C@@H]1O
- Kd (protein: H5 (VN1194) Influenza Virus Haemagglutinin, PDB entry 4bgx): 17000 µM (active)
- Kd (protein: Hemagglutinin HA1, PDB entry 4kon): 0.33 µM (active)
- Kd (protein: Hemagglutinin(mutant form), PDB entry 4k67): 372 µM (active)
- Kd (protein: Hemagglutinin, PDB entry 4k64): 1000 µM (active)
- Kd (protein: Telomeric repeat-binding factor 2, PDB entry 4lkk): 1.2 µM (active)
- Kd (protein: neuraminidase, PDB entry 4gzx): 645 µM (active)

Compound: CC(=O)N[C@H]1[C@H]([C@H](O)[C@H](O)CO)O[C@@](O[C@H]2[C@@H](O)[C@@H](CO)O[C@@H](O[C@H]3[C@H](O)[C@@H](O)[C@@H](O)O[C@@H]3CO)[C@@H]2O)(C(=O)O)C[C@@H]1O
- Kd (protein: Carbohydrate binding domain from Streptococcus pneumoniae NanA sialidase, PDB entry 4c1w): 0.00039 µM (active)

Compound: CO[C@]1(C(=O)O)C[C@H](O)[C@@H](NC(=O)CO)[C@H]([C@H](O)[C@H](O)CO)O1
- Kd (protein: Outer capsid protein VP4, PDB entry 3tay): 420 µM (active)

Compound: CC(=O)N[C@@H]1[C@@H](O)[C@H](O[C@@H]2O[C@H](CO)[C@H](O)[C@H](O[C@]3(C(=O)O)C[C@H](O)[C@@H](NC(C)=O)[C@H]([C@H](O)[C@H](O)CO)O3)[C@H]2O)[C@@H](CO)O[C@H]1O
- Kd (protein: Hemagglutinin, PDB entry 4k63): 60 µM (active)
- Kd (protein: Neuraminidase, PDB entry 4gzw): 30 µM (active)
- Kd (protein: hemagglutinin, PDB entry 4lkg): 0.16 µM (active)
- Kd (protein: hemagglutinin, PDB entry 4lkj): 0.2 µM (active)

Compound: CC(=O)N[C@@H]1[C@@H](O[C@@H]2O[C@@H](C)[C@@H](O)[C@@H](O)[C@@H]2O)[C@H](O[C@@H]2O[C@H](CO)[C@H](O)[C@H](O[C@]3(C(=O)O)C[C@H](O)[C@@H](NC(C)=O)[C@H]([C@H](O)[C@H](O)CO)O3)[C@H]2O)[C@@H](CO)O[C@@H]1O
- Kd (PDB entry 4dxg): 0.087 µM (active)

Compound: CC(=O)N[C@H]1[C@H]([C@H](O)[C@H](O)CO)O[C@@](O)(C(=O)O)C[C@@H]1O
- Kd (protein: hemagglutinin, PDB entry 4lkh): 1000 µM (active)

Compound: CC(=O)N[C@H]1[C@H]([C@H](O)[C@H](O)CO)O[C@@](O[C@@H]2[C@@H](O)[C@H](O)O[C@H](CO)[C@@H]2O)(C(=O)O)C[C@@H]1O
- Kd (protein: Hemagglutinin(mutant form), PDB entry 4k66): 554 µM (active)

Compound: CC(=O)N[C@H]1[C@H]([C@H](O)[C@H](O)CO)O[C@@](O[C@H]2[C@@H](O)[C@@H](CO)O[C@@H](O[C@H]3[C@H](O)[C@@H](O)[C@H](O)O[C@@H]3CO)[C@@H]2O)(C(=O)O)C[C@@H]1O
- Kd (protein: Human galectin-3 CRD K176L mutant, PDB entry 4lbl): 11 µM (active)
- Kd (protein: wildtype Human galectin-3 CRD, PDB entry 4lbo): 1.7 µM (active)

Compound: CC(=O)N[C@H]1[C@H](O[C@@H]2[C@@H](O)[C@H](O)O[C@H](CO)[C@@H]2O)O[C@H](CO)[C@@H](O[C@@H]2O[C@H](CO)[C@H](O)[C@H](O[C@]3(C(=O)O)C[C@H](O)[C@@H](NC(C)=O)[C@H]([C@H](O)[C@H](O)CO)O3)[C@H]2O)[C@@H]1O
- Kd (protein: Hemagglutinin HA1, PDB entry 4kom): 0.1 µM (active)

Compound: O=C(NC[C@@H](COC(=O)c1cc(O)c(O)c(O)c1)OC(=O)c1cc(O)c(O)c(O)c1)Oc1cccc(C(F)(F)F)c1
- Kd (protein: Plasminogen activator inhibitor 1, PDB entry 4g8o): 0.022 µM (active)
- Kd (protein: Plasminogen activator inhibitor-1, PDB entry 4g8r): 0.022 µM (active)

Compound: C[C@H]1N[C@@H]2[C@@H](O)[C@H](O)[C@@H](CO)O[C@@H]2S1
- Kd (protein: BETA-N-ACETYLHEXOSAMINIDASE, PDB entry 4az5): 1.02 µM (active)
- Kd (protein: BETA-N-ACETYLHEXOSAMINIDASE, PDB entry 4azc): 1.38 µM (active)

Compound: CN1Cc2c(ccc3c2OCO3)-c2ccc3cc4c(cc3c21)OCO4
- Kd (protein: Chitinase A(W275G mutant), PDB entry 3as0): 28 µM (active)
- Kd (protein: Chitinase A, PDB entry 3arv): 2.3 µM (active)

Compound: N[C@@H](CCC(=O)N[C@@H](CSCCN(CCCl)c1ccc(CCCC(=O)O)cc1)C(=O)NCC(=O)O)C(=O)O
- Kd (protein: Glutathione S-transferase A1, PDB entry 4hj2): 2950 µM (active)
